High-throughput results from PubChem.
G9a block: blocks human histone lysine methyltransferase G9a; actives 8.8% (n = 350,000); Q96KQ7; Potency, µM (series often up to 102 µM), hits mostly inhibitors; AID 504332; G9a H3K9 monomethylation, AlphaScreen, 2 h; note: nearly all actives have a fitted effect of over 75% in size
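Enzyme 20 nM + cpd, 15 min RT; add b-H3K9 pep 500 nM / SAM 20 uM; 2 h RT; anti-H3K9me1 Ab 0.5 ug/mL + SA donor / anti-rabbit acceptor beads 20 ug/mL each, 10 min; AlphaScreen read.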
BAZ2B inh: blocks human BAZ2B. Q9UIF8. AlphaScreen BAZ2B-H3K14Ac peptide displacement. Potency, µM (titrated, usually from 114 µM), usual class: inhibitors. actives 4.4% (n = 360,000); note: nearly all actives have a fitted effect of over 60% in size
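Compounds, titrated to a top concentration of 110 uM, were incubated 30 min at room temperature with preformed BAZ2B/acetyl-K14 H3 peptide complex (50 nM each). Proximity signal was measured by AlphaScreen after 20 min with beads.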
PLK1 PBD inh: blocks phosphopeptide binding to human PLK1 polo-box domain; P53350; Plk1 PBD binding of FITC phosphopeptide, fluorescence polarization; Potency, µM, hits mostly inhibitors; actives 2.8% (n = 360,000); AID 720504; note: series mostly up to about 57 µM; nearly all actives have a fitted effect of over 65% in size
Target sequence (P53350 whole entry, looked up, the tested form may be a part): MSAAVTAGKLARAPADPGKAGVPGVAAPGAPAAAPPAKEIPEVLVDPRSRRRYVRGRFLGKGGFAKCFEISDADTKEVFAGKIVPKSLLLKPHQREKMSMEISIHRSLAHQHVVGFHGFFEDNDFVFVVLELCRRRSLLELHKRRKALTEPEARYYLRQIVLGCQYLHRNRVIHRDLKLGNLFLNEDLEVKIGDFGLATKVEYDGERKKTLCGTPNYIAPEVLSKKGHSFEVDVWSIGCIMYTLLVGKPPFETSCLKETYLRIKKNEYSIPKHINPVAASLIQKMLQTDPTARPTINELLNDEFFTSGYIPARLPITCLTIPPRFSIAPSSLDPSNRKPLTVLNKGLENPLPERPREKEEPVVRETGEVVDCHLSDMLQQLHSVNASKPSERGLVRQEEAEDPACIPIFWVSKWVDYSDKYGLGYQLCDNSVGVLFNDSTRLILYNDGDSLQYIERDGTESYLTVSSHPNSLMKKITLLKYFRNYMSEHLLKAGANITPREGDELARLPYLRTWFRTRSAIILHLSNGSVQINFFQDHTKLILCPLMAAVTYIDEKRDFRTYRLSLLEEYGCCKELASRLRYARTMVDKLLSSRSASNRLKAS
HP1b binding inh: HP1-beta chromodomain-methylated histone interaction inhibition | P83916 | AlphaScreen HP1-beta / biotin-H3K9me3 peptide binding | Potency, µM (highest dose often 114 µM), most hits filed as inhibitors | actives 0.56% (n = 390,000); note: nearly all actives have a fitted effect of over 70% in size
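Compound inhibition of the preformed complex between 50 nM HP1-beta and 50 nM biotinylated H3K9me3 peptide was read by AlphaScreen. Buffer was PBS pH 7.4 with 0.01% Tween-20. Incubations ran 30 min at room temperature, with 10 ug/mL donor/acceptor beads.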
JMJD2A Tudor inh: JMJD2A Tudor domain (human) inhibition | AlphaScreen JMJD2A-Tudor / H3K4me3 peptide binding | actives 4.4% (n = 390,000) | O75164 | Potency, µM (series often up to 114 µM), usual class: inhibitors; note: nearly all actives have a fitted effect of over 50% in size
VDR inh: blocks the human vitamin D receptor | AID 504847 | Potency, µM, hits mostly inhibitors | VDR-SRC2-3 peptide fluorescence polarization, 2 h | actives 0.93% (n = 400,000)
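Measured by FP: displacement of SRC2-3 coactivator peptide from VDR by library compounds, following a two-hour ambient incubation.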
Hits are given with their value; ! = not confirmed by another sample; [ ] = dose if it differs, or a comment. Most compounds without a hit are left out; they make up all but 11% or so of the library. Calls come from the whole dose curve; as a rule, active = well fitted curve in the direction sought with a large enough effect; inconclusive = small, poorly fitted or top-dose-only effect, or another doubt; inactive = no such curve, though single readings can be large; an effect the other way counts as inactive or inconclusive.

CC(C)(C)C1CCc2nc(NC(=O)COc3ccccc3[N+](=O)[O-])sc2C1 (stereo unspecified) was read as G9a block inactive, BAZ2B inh inactive, HP1b binding inh inactive, JMJD2A Tudor inh inactive and VDR inh inactive.
COc1ccc(S(=O)(=O)N2CCOC23CCN(C(=O)c2c(F)cccc2Cl)CC3)cc1 was read as G9a block inactive, BAZ2B inh inactive, PLK1 PBD inh inactive, HP1b binding inh inactive, JMJD2A Tudor inh inactive and VDR inh inactive.
Screening COc1ccccc1N1C(=O)C2ON(c3ccccc3)C(c3ccc(N(C)C)cc3)C2C1=O (stereo unspecified) returned G9a block 8.9µM and BAZ2B inh 35µM.
For COc1ccccc1Nc1nn2c(=O)c3ccc(C(=O)NCc4ccc(F)cc4)cc3nc2s1 the results were G9a block inactive, BAZ2B inh inconclusive, HP1b binding inh inactive, JMJD2A Tudor inh inactive and VDR inh inactive.
Screening CCC(=O)Nc1ccc(C=C(C(C)=O)C(C)=O)cc1 returned G9a block inactive, BAZ2B inh inactive, PLK1 PBD inh inactive, HP1b binding inh inactive, JMJD2A Tudor inh inactive and VDR inh 79µM.
For Cc1nc(NS(=O)(=O)c2ccccc2)sc1NC(=O)OCCN(C)C the results were G9a block inconclusive, BAZ2B inh inactive, PLK1 PBD inh 21µM, HP1b binding inh inactive, JMJD2A Tudor inh inactive[11.4 µM] and VDR inh inactive.
`O=C(Oc1ccc(Br)cc1C(=S)N1CCCCC1)c1cc([N+](=O)[O-])cc([N+](=O)[O-])c1` gave G9a block inconclusive, BAZ2B inh inconclusive, PLK1 PBD inh inconclusive, HP1b binding inh inconclusive, JMJD2A Tudor inh inconclusive and VDR inh inactive.
For CCC(=O)Nc1cccc(C(=O)OCc2cccc([N+](=O)[O-])c2)c1 the results were G9a block inactive[12.7 µM], BAZ2B inh inactive, PLK1 PBD inh inactive, HP1b binding inh inactive, JMJD2A Tudor inh inactive and VDR inh inactive.
Screening Cc1cc(C)c2[nH]c(=S)cc(C)c2c1 returned G9a block 3.5µM, BAZ2B inh inactive, PLK1 PBD inh inconclusive, HP1b binding inh inactive, JMJD2A Tudor inh inactive and VDR inh inactive.
`COc1cc(Cl)ccc1NC(=S)N(CCCN1CCOCC1)Cc1cn(C)c2ccccc12` gave G9a block 18µM, BAZ2B inh inconclusive, PLK1 PBD inh 5.3µM, HP1b binding inh inconclusive, JMJD2A Tudor inh inconclusive and VDR inh inconclusive.
Screening CCOc1ccc(NC(=O)CC(NCc2ccccn2)C(=O)O)cc1 (stereo unspecified) returned G9a block inconclusive, BAZ2B inh 1.41µM, PLK1 PBD inh inactive, HP1b binding inh inactive, JMJD2A Tudor inh 11.2µM and VDR inh inactive.
O=C(Nc1ccc2c(c1)C(=O)NC2=O)c1ccc2ncsc2c1 was read as G9a block inactive, BAZ2B inh inactive, PLK1 PBD inh inactive, HP1b binding inh inactive, JMJD2A Tudor inh inactive and VDR inh inactive.
Screening CCN(CC)c1ccc(/C=N/N2CCN(Cc3ccccc3)CC2)c(O)c1 returned G9a block inconclusive, BAZ2B inh 13µM, PLK1 PBD inh inactive, HP1b binding inh inactive, JMJD2A Tudor inh 14µM and VDR inh inconclusive.
Brc1ccc(NC(c2ccccc2)c2ccncc2)cc1 (stereo unspecified) was read as G9a block inconclusive, BAZ2B inh 71µM, PLK1 PBD inh inconclusive, HP1b binding inh inactive, JMJD2A Tudor inh 56µM and VDR inh inconclusive.
Screening CC(C)(C)c1ccc(CSc2nc3c(c(=O)[nH]2)CCCC3)cc1 returned G9a block inactive, BAZ2B inh inactive, HP1b binding inh inactive, JMJD2A Tudor inh inactive and VDR inh inactive.
`Cn1c(=O)n(C)c2cc([N+](=O)[O-])c(N3CCN(C(=O)c4cccc(F)c4)CC3)cc21` gave G9a block inconclusive, BAZ2B inh 50µM, PLK1 PBD inh inactive, HP1b binding inh inactive, JMJD2A Tudor inh inactive and VDR inh inactive.
Screening CC1CC(c2ccccc2)n2nc(NC(=O)CCc3ccccc3)nc2N1 (stereo unspecified) returned G9a block inactive, BAZ2B inh 50.1µM, PLK1 PBD inh inactive, HP1b binding inh inactive, JMJD2A Tudor inh 79.4µM and VDR inh inactive.
For CC(=O)c1ccc(N2C(=O)N(Cc3ccc(F)cc3)c3ccccc3S2(=O)=O)cc1 the results were G9a block inactive, BAZ2B inh inactive, HP1b binding inh inactive, JMJD2A Tudor inh inactive and VDR inh inactive.
`CCOC(=O)C1CCN(Cc2cccc(Oc3ccc(Cl)cc3)c2)CC1` gave G9a block inconclusive, BAZ2B inh inconclusive, PLK1 PBD inh inactive, HP1b binding inh inactive, JMJD2A Tudor inh 28.2µM and VDR inh inactive.
Screening Cc1scc2c1N(C(=O)CN1CCN(C)CC1)c1ccccc1NC2=O returned G9a block 35µM!, BAZ2B inh inconclusive, PLK1 PBD inh inactive, HP1b binding inh inactive, JMJD2A Tudor inh inactive and VDR inh inactive.
Screening Cc1cc(C)c2[nH]c(C(=O)Nc3ccc4c(c3)OCO4)cc2c1 returned G9a block 17.8µM, BAZ2B inh 50.1µM, PLK1 PBD inh inactive, HP1b binding inh inactive, JMJD2A Tudor inh 56.2µM and VDR inh inactive.
Screening CCOc1ccc(OCC)c(NC(=O)CN2CCN(C(=O)c3ccco3)CC2)c1 returned G9a block inactive[12.7 µM], BAZ2B inh inactive, PLK1 PBD inh 21.2µM, HP1b binding inh inactive, JMJD2A Tudor inh inactive[11.4 µM] and VDR inh inactive.
COc1ccc2nc3ccccc3[n+]([O-])c2c1 was read as PLK1 PBD inh 12µM, HP1b binding inh inactive, JMJD2A Tudor inh inactive and VDR inh inactive.
`C/[N+]([O-])=C\c1coc2ccccc2c1=O` gave G9a block inactive, BAZ2B inh inactive, PLK1 PBD inh inactive, HP1b binding inh inactive, JMJD2A Tudor inh inactive and VDR inh inactive.
`Cc1ccc(S(=O)(=O)N2CC(O)CC2C(=O)OCC(=O)Nc2ccc([N+](=O)[O-])cc2C(F)(F)F)cc1C` (stereo unspecified) gave PLK1 PBD inh inactive, HP1b binding inh inactive, JMJD2A Tudor inh inactive and VDR inh inactive.
For NS(=O)(=O)c1ccc(CCNC(=O)Cc2c[nH]c3ccccc23)cc1 the results were G9a block inactive, BAZ2B inh inactive, PLK1 PBD inh inactive, HP1b binding inh inactive, JMJD2A Tudor inh inactive and VDR inh inactive.
Screening COc1cccc(-n2c([S-])c(C(=O)Nc3ccc(S(=O)(=O)N4CCOCC4)cc3)[n+]3cc(C(N)=O)ccc23)c1 returned G9a block inactive, BAZ2B inh inactive, PLK1 PBD inh inactive, HP1b binding inh inactive, JMJD2A Tudor inh inactive and VDR inh inactive.
For COC(=O)c1ccc(-n2c(C)cc(C(=O)CSc3ccc(NC(C)=O)cc3)c2C)cc1 the results were G9a block inconclusive, BAZ2B inh inconclusive, PLK1 PBD inh 13.4µM, HP1b binding inh inactive, JMJD2A Tudor inh inconclusive and VDR inh inactive.
Screening CCn1c2c(c(=N)c3ccccc31)CCC2 returned G9a block inactive, BAZ2B inh inactive, PLK1 PBD inh inactive, HP1b binding inh inactive, JMJD2A Tudor inh inactive and VDR inh inactive.
Screening CN1C(=O)/C(=C\c2cc(N=Nc3ccccc3)ccc2O)SC1=S returned G9a block 8.9µM, BAZ2B inh 3.5µM, PLK1 PBD inh inconclusive, HP1b binding inh inactive, JMJD2A Tudor inh 40µM and VDR inh inactive.
`COc1ccc(Nc2nc3cc(-c4ccccc4C)sc3c(=O)n2C)cc1OC` gave PLK1 PBD inh inactive.
`Cc1ccc(-n2nc(-c3ccco3)cc2C(=O)O)cc1` gave G9a block inconclusive, BAZ2B inh 79µM, PLK1 PBD inh inconclusive, HP1b binding inh inactive, JMJD2A Tudor inh inactive[11.4 µM] and VDR inh inactive.
N#C/C(=C\C=C\c1ccccc1[N+](=O)[O-])c1nc(-c2ccc3c(c2)OCO3)cs1 was read as G9a block inactive, BAZ2B inh inactive, PLK1 PBD inh inactive, HP1b binding inh inactive, JMJD2A Tudor inh inactive and VDR inh inactive.
